According to PubChem BioAssay (NCI):
This is part of a sample that, as a whole, favours compounds with a hit. Of some 79,000 tested, about 15% had one in any assay. Cut-off read from the data, not from the text of the source: active = growth inhibition above about 70%; inactive = the rest.

Experiments:
[1] = NCI Yeast Anticancer Drug Screen. Data for the rad50 strain (AID 155);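 note: 0% = growth of vehicle-only cultures of the same strain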; settings: S. cerevisiae rad50 strain growth inhibition; at 50.0 µM; stronger effect = higher value
Method in brief: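 Cells are treated with compound, grown, and their growth is then scored against vehicle-only cultures of the same repair-deficient yeast strain.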

[2] = NCI Yeast Anticancer Drug Screen. Data for the mec2-1 strain (AID 157); settings: S. cerevisiae mec2-1 strain, at 50.0 µM, stronger effect = higher value
Method in brief: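 Strain: mec2-1 (DNA repair/cell cycle alteration). Compound exposure, then growth measured; inhibition expressed relative to vehicle.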

[3] = NCI Yeast Anticancer Drug Screen. Data for the sgs1 mgt1 strain (AID 161);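 note: 0% = growth of cultures given vehicle only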; settings: S. cerevisiae sgs1 mgt1 strain, at 50.0 µM, stronger effect = higher value
Method in brief: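 Test agents were incubated with a DNA-repair-mutant yeast strain. Growth was then read and compared against vehicle-treated controls.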

[4] = NCI Yeast Anticancer Drug Screen. Data for the cln2 rad14 strain (AID 165);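 note: 0% = growth equal to vehicle treated cultures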; settings: S. cerevisiae cln2 rad14 strain, at 50.0 µM, stronger effect = higher value
Method in brief: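 Compounds are applied to the cln2 rad14 yeast strain, and growth is then compared with that of vehicle-treated cultures to give inhibition.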

[5] = NCI Yeast Anticancer Drug Screen. Data for the bub3 strain (AID 167); settings: S. cerevisiae bub3 mutant strain, at 50.0 µM, stronger effect = higher value
Method in brief: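 Part of a panel of yeast mutants defective in DNA damage repair or cell cycle regulation. Each strain is grown with compound, and inhibition is calculated relative to solvent-treated cultures.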

[6] = NCI Yeast Anticancer Drug Screen. Data for the mlh1 rad18 strain (AID 175); settings: S. cerevisiae mlh1 rad18 strain growth inhibition; at 50.0 µM; stronger effect = higher value
Method in brief: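 Read-out is yeast growth inhibition, calculated against vehicle-only controls. The compound was applied to a strain engineered with DNA damage repair alterations.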

Measured: growth inhibition

[N-]=[N+]=Nc1ccc(S(=O)(=O)Oc2cc(OS(=O)(=O)c3ccc(N=[N+]=[N-])cc3)cc(OS(=O)(=O)c3ccc(N=[N+]=[N-])cc3)c2)cc1
inactive: [1] 4% | [2] 16.1% | [3] 10.6% | [4] 8% | [5] -5.9% | [6] 14.1%

O=C1N(CC2CO2)CCN1CC1CO1 (stereo unspecified)
inactive: [1] -22.4% | [2] -10.2% | [3] -5.3% | [4] -5.15% | [5] -20.4% | [6] -76%

Nc1cc(=O)n(Cc2ccco2)c(=S)[nH]1
inactive: [1] 19.8% | [2] -16.6% | [3] 9.35% | [4] 2.75% | [5] -7.95% | [6] -8%

CC1(O)CC2C(CC1SC1CC3C(CC1(C)O)C3(C)C)C2(C)C (stereo unspecified)
inactive: [1] -48.3% | [2] -33.5% | [3] -45.8% | [4] -26.4% | [5] -51.7% | [6] -33%

COc1ccc(C2CC(=O)NC2=O)cc1OC (stereo unspecified)
inactive: [1] 4.8% | [2] 17.4% | [3] -6.55% | [4] -12.2% | [5] 1.8% | [6] -5.65%

CCN(CC)Cc1cc2[nH]c3c4ccc(Cl)cc4ncc3c2cc1OC
inactive: [1] 23.8% | [2] 11.8% | [3] -6.15% | [4] -2.65% | [5] -45.5% | [6] -42.6%

OC1c2ccccc2-c2ccc(NCc3ccc4c(c3)OCO4)cc21 (stereo unspecified)
inactive: [1] 48.8% | [2] -11.2% | [3] 17.4% | [4] -5.2% | [5] -4.1% | [6] 19.4%

Cc1cc2ccccc2c2cc3ccccc3cc12
inactive: [1] -2.35% | [2] -6.4% | [3] 8.45% | [4] 11.8% | [5] -2.05% | [6] 7.75%

ClC1CC2CCC1C2 (stereo unspecified)
inactive: [1] 26.9% | [2] -20.8% | [3] 8.45% | [4] 7.75% | [5] -8.3% | [6] 9.1%

CCCCCCCCCCCCCCCCOc1ccc(C2=NCC(C)S2)c(C)c1 (stereo unspecified)
inactive: [1] 3.6% | [2] 2.6% | [3] 12.1% | [4] 45.7% | [5] -1.6% | [6] 38.1%

O=[N+]([O-])c1ccc(-c2cc3ccccc3nc2Cl)cc1
inactive: [1] 15.4% | [2] 12.1% | [3] 8.4% | [4] 5.55% | [5] 28.4% | [6] 17%

O=S1(=O)OCOS(=O)(=O)OCO1
inactive: [1] -24.9% | [2] -28.6% | [3] -14.2% | [4] -4.8% | [5] -13.8% | [6] -19.9%

O=C1c2cccnc2-c2ncccc21
inactive: [1] 16.3% | [2] 0.55% | [3] -1.35% | [4] 9.8% | [5] 5.4% | [6] 24.1%

COC(=O)c1cc(C(=O)OC)cc([N+](=O)[O-])c1
inactive: [1] -6.4% | [2] -21.9% | [3] 8.75% | [4] 20.4% | [5] -38.5% | [6] 0.05%

CCOC(=O)/C(=C\c1ccccc1)NC(=O)c1ccccc1
inactive: [1] 5.4% | [2] -2.75% | [3] -2.35% | [4] 7.3% | [5] 20% | [6] 4.85%

Cc1ccc(C(C#N)c2ccc(N)cc2)cc1 (stereo unspecified)
inactive: [1] 21.9% | [2] -21.3% | [3] 29.9% | [4] 17.1% | [5] 20.2% | [6] 32.5%

N#CC(c1ccccc1)C1CCCCC1 (stereo unspecified)
inactive: [1] -8.65% | [2] -20% | [3] -4.95% | [4] -4.3% | [5] 6.1% | [6] 20.4%

Cc1cccc(C[N+](C)(C)CCO)c1C
inactive: [1] -0.5% | [2] -13.2% | [3] 3.4% | [4] 6.7% | [5] 3.45% | [6] -20.6%

Cc1ccc(OCC2OC(n3cnc4c(N(C)C)nc(Br)nc43)CC2Oc2ccc(C)cc2)cc1 (stereo unspecified)
inactive: [1] 17.5% | [2] -4.8% | [3] 13.1% | [4] 12.6% | [5] 2.45% | [6] -17%

O=C(c1cc2ccccc2s1)c1ccccc1Cc1cccc2ccccc12
inactive: [1] 33.8% | [2] 7.25% | [3] 31.2% | [4] 21.2% | [5] 5.45% | [6] -0.75%

CC(C)NC(=O)OCc1c(COC(=O)NC(C)C)c(S(C)(=O)=O)n2c1CCC2
inactive: [1] 3.65% | [2] -4.7% | [3] -15.3% | [4] 7.9% | [5] -1.3% | [6] 6.8%
